Source: PubChem
Shown are actives, neighbours in structure and some others; about 15% of the full set was active somewhere.
12-LOX inh: blocks human arachidonate 12S-lipoxygenase; Potency, µM (titrated, usually from 108 µM), hits mostly inhibitors; AID 1671190; 580,000 tested, 1.1% active; purified 12hLO, xylenol orange hydroperoxide absorbance; P18054
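Hydroperoxide product was detected by ferrous iron/xylenol orange as the 573 to 405 nm absorbance ratio. Arachidonic acid at 40 uM (final) was turned over for 30 min at room temperature by 150 nM human 12hLO, pH 7.0 Hepes buffer, after 15 min compound preincubation.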
TDP1 cell noCPT: qHTS for Inhibitors of human tyrosyl-DNA phosphodiesterase 1 (TDP1): qHTS in cells in absence of CPT; DT40 Tdp1-/- hTDP1 cells, no CPT, ATP luminescence, 48 h; Potency, µM (highest dose often 46.2 µM), usual class: inhibitors; 420,000 tested, 15% active; further: nearly all actives have a fitted effect of over 55% in size
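Luminescent ATP content (CellTiter-Glo) served as the growth readout. Knockout chicken DT40 cells expressing human TDP1 were exposed to compounds without camptothecin for a minimum 48 hr at 37 °C.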
ELG1 repair inh: ELG1-dependent DNA repair inhibition | HEK293T ELG1-luciferase reporter, luminescence, 16 h; DNA damage induced by 5-fluorouridine | Potency, µM (top dose mostly 46.1 µM), most hits filed as inhibitors | 330,000 tested, 2.3% active | AID 504467; further: nearly all actives have a fitted effect of over 55% in size
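Cells (2,000 per well) received 5-fluorouridine plus test compound or DMSO and were incubated 16 hr at 37 °C, 5% CO2. Luciferase activity was read by luminescence 30 min after ONE-Glo addition; signal suppression marked inhibition of damage-induced ELG1 function.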
Gal4-VP16 FLuc: Gal4-VP16 reporter inhibition counter-screen. Drosophila S2 Gal4-VP16 UAS-luciferase, luminescence, 20 h. 310,000 tested, 3.5% active. Potency, µM (doses to about 53.6 µM), usual class: inhibitors. AID 2546;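 further: Gal4-VP16 expression switched on by copper sulfate through the metallothionein promoter; nearly all actives have a fitted effect of over 50% in size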
TDP1 cell CPT: DT40-hTDP1 cell growth loss with CPT; chicken DT40 Tdp1-/-;hTDP1 cells + 20 nM CPT, ATP luminescence, 48 h; Potency, µM (top dose mostly 46.2 µM), most hits filed as inhibitors; 420,000 tested, 12% active; further: nearly all actives have a fitted effect of over 55% in size
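Chicken DT40 Tdp1-/- cells stably complemented with human TDP1 were seeded at 400 cells/well in medium containing 20 nM camptothecin, exposed to pin-transferred compounds, and grown at 37 °C for at least 48 hr. Viability was read as ATP luminescence.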
RORg inh: blocks mouse ROR gamma transcriptional activity. Potency, µM (titrated, usually from 53.6 µM), hits mostly inhibitors. AID 2551. 310,000 tested, 5.4% active. P51450. Drosophila S2 Gal4-RORgamma UAS-luciferase reporter, 20 h; further: nearly all actives have a fitted effect of over 60% in size
Target sequence (P51450 whole entry, looked up, the tested form may be a part): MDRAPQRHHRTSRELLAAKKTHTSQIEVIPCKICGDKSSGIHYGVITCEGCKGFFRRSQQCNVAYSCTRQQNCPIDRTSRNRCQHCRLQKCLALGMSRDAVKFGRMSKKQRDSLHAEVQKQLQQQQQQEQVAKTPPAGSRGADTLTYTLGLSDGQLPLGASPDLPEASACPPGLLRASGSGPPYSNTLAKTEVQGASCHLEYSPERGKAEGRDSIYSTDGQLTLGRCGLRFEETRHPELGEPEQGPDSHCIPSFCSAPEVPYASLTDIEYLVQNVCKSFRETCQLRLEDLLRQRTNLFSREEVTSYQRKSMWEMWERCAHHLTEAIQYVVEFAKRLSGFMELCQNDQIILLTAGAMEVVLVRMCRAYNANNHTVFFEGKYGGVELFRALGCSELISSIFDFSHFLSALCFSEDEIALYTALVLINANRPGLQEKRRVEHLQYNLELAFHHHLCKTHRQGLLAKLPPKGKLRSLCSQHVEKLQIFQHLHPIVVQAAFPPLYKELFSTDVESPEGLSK
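Using a luciferase readout, inhibitors were identified by reduced reporter activity in Drosophila cells coexpressing a copper-inducible Gal4–ROR gamma fusion and UAS-driven Photinus luciferase, incubated 20 hr after 700 uM copper sulfate.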
A number is an active result; i = inactive; ? = inconclusive; nt = not tested or not shown; [ ] = dose if it differs, or a comment. The call rests on the fitted dose curve; in most records, active means well fitted curve in the direction sought with a large enough effect; inconclusive means small, poorly fitted or top-dose-only effect, or another doubt; inactive means no such curve, though single readings can be large; an effect the other way counts as inactive or inconclusive.

SMILES | 12-LOX inh | TDP1 cell noCPT | ELG1 repair inh | Gal4-VP16 FLuc | TDP1 cell CPT | RORg inh
Cc1cc[n+]2c3c(cccc13)CCC2 | i | 18µM | i | i | 21µM | i
CCCCn1nc(C(=O)Nc2cccc(S(=O)(=O)NC3=NCCC3)c2)c2ccccc2c1=O | i | nt | nt | nt | nt | nt
CC(=O)NCC(=O)N1CCCC2(COc3ccccc3[S+](=O)([O-])N2)C1 (stereo not drawn) | i[6.33 µM] | nt | nt | nt | nt | nt
CCNC(=O)c1cccnc1OC1CCN(C(=O)c2cc(F)ccc2F)C1 (stereo not drawn) | i | nt | nt | nt | nt | nt
CCCOc1ccc(C(=O)N(Cc2ccc(N(C)C)cc2)CC2CCCO2)cc1 (stereo not drawn) | i | ? | nt | nt | ? | nt
Nc1ccc(N=Nc2ccccc2O)c(N)c1 | i | i | nt | nt | i | nt
O=C1N/C(=N\N=C\c2cccs2)SC1Cc1cccc(Cl)c1Cl (stereo not drawn) | i | 5.2µM | ? | 0.22µM | 3.3µM | 0.32µM
O=C(CSc1cnc2ccccc2n1)OCc1cccc2ccccc12 | i | nt | nt | nt | nt | nt
CN(C)c1ccc(O)c2c1CC1CC3[C@@H](N(C)C)C(=O)C(C(N)=O)C(=O)[C@]3(O)C(=O)C1C2=O (stereo partly drawn) | i | 4.1µM | i | nt | 6.5µM | nt
CN1CCC(N(C)C(=O)c2ccc(Cl)c(S(=O)(=O)N3CCc4ccccc43)c2)CC1 | i | ? | i | nt | ? | nt
COc1cc(NC(=O)Cc2sc(C)nc2-c2cccs2)cc(OC)c1OC | i | nt | nt | nt | nt | nt
Cc1ccc(S(=O)(=O)N2CCN(C(=O)c3cc(-c4ccc(Br)cc4)n[nH]3)CC2)c(C)c1 | i | 11.6µM | nt | nt | 16.4µM | nt
CC(C)c1ccc(C(=O)Nc2cc(-c3ccccc3F)nn2-c2ccccc2)cc1 | i | 10.3µM | nt | nt | 20.6µM | nt
COc1ccc(CNC(=O)C(c2ccccc2F)N(C(=O)c2csnn2)C2CC2)cc1 (stereo not drawn) | i | ? | ? | i | 20.6µM | i
N#Cc1c(NC(=O)CSC2=NCCS2)sc2c1CCCC2 | i | ? | ? | i | ? | ?
CS(=O)(=O)N1CCN(c2ccccc2NC(=O)c2ccc3c(c2)OCCO3)CC1 | i | ? | i | i | ? | i
CSc1cnn(-c2ccccc2)c(=O)c1SC | i | i | i | i | i | i
CCCc1ccc(C(=O)NNc2ccc(F)cc2)cc1 | 18µM | i | i | i | i | i
O=C1OCCC1Sc1nnc(-c2ccccc2)o1 (stereo not drawn) | i | i | i | i | i | i
Cc1ccc(C)c(CSc2cn(CC(=O)N3CCCCCC3)c3ccccc23)c1 | i | i | nt | nt | i | nt
CN1CCN(C(=O)Cn2ncc3c4ccccc4n(Cc4ccc(Cl)cc4)c3c2=O)CC1 | i | 10.3µM | nt | nt | 23.1µM | nt
COC(=O)c1scc(-c2ccccc2)c1S(=O)(=O)Nc1cccc(C)c1C | i | 26µM | nt | nt | ? | nt
CCOc1ccc(C(=O)N[C@H]2CCOC[C@H]2C2CCOCC2)o1 | i | nt | nt | nt | nt | nt
O=C(CSc1ncnc2nc[nH]c12)Nc1ccccc1F | i | nt | nt | nt | nt | nt
CCN(C(=O)Nc1cn(CC(C)C)c(=O)c2ccccc12)c1cc(C)ccc1C | i | 9.2µM | nt | nt | 9.2µM | nt
SMILES | 12-LOX inh | TDP1 cell noCPT | ELG1 repair inh | Gal4-VP16 FLuc | TDP1 cell CPT | RORg inh
Cc1ccccc1-c1cccc([C@@H]2C[C@H]3CN(Cc4cccnc4)C(=O)[C@]34CCCN24)c1 | i | 18.4µM | i | i | 23.1µM | i
O=C(CNCc1cccc(Cl)c1)N1CCc2ccccc2C1 | ? | i | ? | i | i | i
COc1ccc(N2CCN(c3oc(-c4ccc(OC)c(OC)c4)nc3C#N)CC2)cc1 | i | 18.4µM | i | i | ? | i
CCC/C=C/c1ccc(CN2C(CC(C)C)C(=O)N(Cc3cn(CCC4OCCCO4)nn3)CCS2(=O)=O)cc1 (stereo not drawn) | ? | 23.1µM | nt | nt | ? | nt
COC(=O)c1c(NC(=O)c2ccccc2OC)sc(C(=O)N2CCOCC2)c1C | i | 15µM | i | i | ? | i
C=CC(=O)N1C/C(=C/c2ccccc2)C(=O)/C(=C\c2ccccc2)C1 | i | 0.73µM | nt | nt | 0.73µM | nt
COc1ccc(OCCOC(=O)c2cc(=O)c3cc(Cl)ccc3o2)cc1 | i | nt | nt | nt | nt | nt
Cc1ccn(CC(=O)NC2CCCN(Cc3ccc(CC(C)C)cc3)C2)n1 (stereo not drawn) | i | ? | i | i | ? | i
O=C(NC1CCCCC1)C(c1ccccc1F)N(Cc1ccco1)C(=O)Cn1nnc2ccccc21 (stereo not drawn) | i | 18µM | i | i | ? | i
O=S(=O)(c1ccc(Cl)cc1)N1CCN(c2ncccn2)CC1 | i | i | i | i | i | i
O=C(NCc1ccco1)c1ccc2c(c1)N(Cc1ccc(Cl)cc1)C(=O)c1ccccc1S2(=O)=O | i | 18µM | nt | nt | ? | nt
O=C(Nc1ccncc1)C1CC(=O)N(c2ccccc2)C1 (stereo not drawn) | i | i | nt | nt | i | nt
O=C(CCN1C(=O)/C(=C/c2ccc(F)cc2)SC1=S)N[C@@H](CO)Cc1ccccc1 | i | 21µM | i | i | 16µM | i
O=C(Nc1cccc(-n2cnnn2)c1)C1CCCN(Cc2cccc(C(F)(F)F)c2)C1 (stereo not drawn) | nt | 18.4µM | ? | i | 13µM | ?
Cc1cccc(NC(=O)NCC2CCN(CCc3ccc(F)cc3)CC2)c1C | 35µM | nt | nt | nt | nt | nt
Cc1nn(CC(=O)Nc2ccc(O)cc2)c(=O)c2ccccc12 | i | nt | nt | nt | nt | nt
COc1ccc(-c2nn(-c3ccccc3)cc2C(=O)Nc2nccs2)cc1 | ? | ? | 6.5µM | 11µM | ? | 7.1µM
CCN1C(=O)c2ccccc2Sc2ccc(C(=O)NCCN3CCOCC3)cc21 | i | i | i | i | i | i
COC(=O)C1=C(C)OC(N)=C(C#N)C1c1ccc(-c2ccccc2)cc1 (stereo not drawn) | 35.5µM | nt | nt | nt | nt | nt
c1ccc(Nc2cccc3c(Nc4ccccc4)cccc23)cc1 | i | i | ? | i | i | i
Clc1ccc(CN2CCC(c3nc4ccc(Cl)cc4[nH]3)CC2)cc1 | ? | 12µM | ? | i | 16µM | i
O=C1CCCN2N=C(SCC(=O)Nc3ccccc3C(F)(F)F)SC2=N1 | i | i | i | i | i | i
Cc1ccnc(SCC(=O)Nc2sc3c(c2C#N)CCCC3)n1 | i | 2.9µM | i | 7.1µM | 3.3µM | ?
O=C(CCc1cccnc1)NCC1CC1 | i | nt | nt | nt | nt | nt
O=C(NNc1nc2c(F)cccc2s1)c1ccccc1 | i | i | i | ? | i | ?
SMILES | 12-LOX inh | TDP1 cell noCPT | ELG1 repair inh | Gal4-VP16 FLuc | TDP1 cell CPT | RORg inh
O=C(c1ccoc1)N1CCN(c2cc(-c3ccco3)nc3cc(-c4ccccc4)nn23)CC1 | ? | 7.3µM | nt | nt | 8.2µM | nt
CCCC(c1nnnn1Cc1ccc(OC)cc1)N1CCC(C(N)=O)CC1 (stereo not drawn) | ? | i | i | i | i | i
Cc1cnc(C(=O)NCc2ccc(C)s2)cn1 | i | nt | nt | nt | nt | nt
COc1cc(C2CC(=O)Nc3c2c(C)nn3-c2nncc(-c3ccc(C)cc3)n2)cc(OC)c1O (stereo not drawn) | i | nt | nt | nt | nt | nt
COc1ccc(-c2cc(C(=O)NCc3ccc(F)cc3)c3c(-c4ccc(F)cc4)[nH]nc3n2)cc1OC | i | 18.4µM | nt | nt | 16.4µM | nt
CC(C)(C)c1ccc(-n2ncc3c2CCCC3NC(=O)CCn2cncn2)cc1 (stereo not drawn) | i | ? | i | ? | ? | ?
